# An excerpt weighted towards active compounds, which were near 19% of everything screened.
# Giardia killer – Small Molecules that selectively kill Giardia lamblia: qHTS | Giardia lamblia trophozoite viability | activity change, % at 7.66 µM, hits read low | 340,000 tested, 0.15% active; in the data active means activity change below about -80%; inconclusive means between about -30% and that limit;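 further: parasites exposed to compound for two days anaerobically before the ATP read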
#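 Killing of trophozoites was scored by loss of ATP luminescence after a 48 hrs anaerobic exposure to compounds at 37 deg C, using 100 cells per well.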
# TDP1 cell CPT – qHTS for Inhibitors of human tyrosyl-DNA phosphodiesterase 1 (TDP1): qHTS in cells in presence of CPT. chicken DT40 Tdp1-/-;hTDP1 cells + 20 nM CPT, ATP luminescence, 48 h. Potency, µM (highest dose often 46.2 µM), for the others: at the top dose activity change, negative = growth inhibition, actives largely listed as inhibitors. 420,000 tested, 12% active. AID 686979, 2013; further: potency means the concentration at half of the fitted maximal effect; nearly all actives have a fitted effect of over 55% in size
#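 Chicken DT40 Tdp1-/- cells stably complemented with human TDP1 were seeded at 400 cells/well in medium containing 20 nM camptothecin, exposed to pin-transferred compounds, and grown at 37 °C for at least 48 hr. Viability was read as ATP luminescence.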
# TDP1 inh – qHTS Assay for Inhibitors of Tyrosyl-DNA Phosphodiesterase (TDP1); Tyrosyl-DNA phosphodiesterase 1 (Homo sapiens), Q9NUW8; recombinant TDP1, AlphaScreen DNA substrate cleavage; Potency, µM (titrated, usually from 130 µM), without a hit: top-dose activity change, negative = inhibition, most hits filed as inhibitors; 350,000 tested, 0.28% active; further: potency means the concentration at half of the fitted maximal effect; nearly all actives have a fitted effect of over 40% in size
# Target sequence (Q9NUW8 whole entry, looked up): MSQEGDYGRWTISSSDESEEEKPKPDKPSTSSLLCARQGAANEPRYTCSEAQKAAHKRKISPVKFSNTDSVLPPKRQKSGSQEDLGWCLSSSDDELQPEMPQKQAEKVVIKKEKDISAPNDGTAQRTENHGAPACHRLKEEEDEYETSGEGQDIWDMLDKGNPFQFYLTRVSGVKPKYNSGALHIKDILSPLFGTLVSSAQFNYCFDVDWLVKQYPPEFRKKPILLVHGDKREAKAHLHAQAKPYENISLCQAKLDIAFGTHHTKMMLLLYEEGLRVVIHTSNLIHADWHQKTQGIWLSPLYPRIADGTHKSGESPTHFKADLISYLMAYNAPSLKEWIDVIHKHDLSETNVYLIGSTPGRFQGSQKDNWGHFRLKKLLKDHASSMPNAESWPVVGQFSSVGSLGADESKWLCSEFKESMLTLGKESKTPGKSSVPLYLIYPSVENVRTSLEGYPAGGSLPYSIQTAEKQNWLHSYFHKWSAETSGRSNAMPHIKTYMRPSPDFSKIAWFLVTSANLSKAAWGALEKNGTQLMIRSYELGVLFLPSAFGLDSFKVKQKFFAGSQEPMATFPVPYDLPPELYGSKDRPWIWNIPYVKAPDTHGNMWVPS
#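 AlphaScreen read-out: signal falls as enzyme removes the 3' tyrosine-FITC from a 5'-biotinylated DNA oligo (15 nM, 5 min, RT). Enzyme was E. coli-made recombinant Tdp1 at 1 nM, exposed to compound for 15 min beforehand; beads 10 ug/ml, 10 min.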
# IL1B secr inh – qHTS for Inhibitors of Inflammasome Signaling: IL-1-beta AlphaLISA Primary Screen; THP-1 LPS/ATP IL-1B secretion, AlphaLISA, 16 h; hits give low values; activity change, % at 57.5 µM; 360,000 tested, 4.7% active; AID 743279, 2014; in the data active means activity change below about -50%; inconclusive means mostly about -30% to -49%
#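 Secreted IL-1B measured by AlphaLISA bead assay after 16 h compound exposure of THP-1 cells; compounds (final up to 57.5 uM) added 1 h before LPS (250 ng/mL) and ATP (1.25 mM) stimulation; lower signal means less secretion.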
# ELG1 repair inh – qHTS screen for small molecules that inhibit ELG1-dependent DNA repair in human embryonic kidney (HEK293T) cells expressing luciferase-tagged ELG1. HEK293T ELG1-luciferase reporter, luminescence, 16 h; DNA damage induced by 5-fluorouridine. Potency, µM (highest dose often 46.1 µM), inactives show at the highest dose activity change, negative = inhibition, most hits filed as inhibitors. 330,000 tested, 2.3% active; further: potency means the concentration at half of the fitted maximal effect; nearly all actives have a fitted effect of over 55% in size
#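 Reporter activity after DNA damage by 5-fluorouridine is monitored. Compound-treated cells incubate 16 hr at 37 °C, then ONE-Glo is added for 30 min before luminescence reading.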
# TDP1 cell noCPT – qHTS for Inhibitors of human tyrosyl-DNA phosphodiesterase 1 (TDP1): qHTS in cells in absence of CPT; DT40 Tdp1-/- hTDP1 cells, no CPT, ATP luminescence, 48 h; Potency, µM (doses to about 46.2 µM), for inactives: top-dose activity change, negative = growth inhibition, hits mostly inhibitors; 420,000 tested, 15% active; further: potency means the concentration at half of the fitted maximal effect; nearly all actives have a fitted effect of over 55% in size
#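 Growth of hTDP1-complemented DT40 Tdp1-knockout cells is measured by ATP luminescence after at least 48 hr compound exposure at 37 °C, with DMSO substituting for the 20 nM CPT used in the parallel screen.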
# Active calls of the source: *; i = inactive; ? = inconclusive; / = not tested or not shown; ! = not confirmed by another sample; [ ] = remark or other dose. Unless noted, the call rests on the fitted dose curve; in most records, active means well fitted curve in the direction sought with a large enough effect; inconclusive means small, poorly fitted or top-dose-only effect, or another doubt; inactive means no such curve, though single readings can be large; an effect the other way counts as inactive or inconclusive. On the % scale 0 is the no-effect control and ±100 the full control effect.
SMILES,Giardia killer,TDP1 cell CPT,TDP1 inh,IL1B secr inh,ELG1 repair inh,TDP1 cell noCPT
O=C(CCN1C(=O)/C(=C\c2ccccc2)SC1=S)NNC(=O)c1cccnc1,?,?,3%,17,-1%,?
O=C(CN1C(=O)S/C(=C\C=C\c2ccccc2)C1=O)Nc1cccc(O)c1,-21,?,6%,-110*,?,?
COc1ccc(/C=C/C(=O)N(c2ccccn2)C2CCCCC2)cc1OC,-1,23µM*,0%,-23,-22%,?
Cc1ccc(C(=O)N/C(=C\c2ccc(-c3ccccc3[N+](=O)[O-])o2)C(=O)NCCCN(C)C)cc1,-21,5.2µM*,/,5,-22%,5.8µM*
CCOC(=O)/C=C(C)\C=C\c1c[nH]c2ccccc12,-7,-6%,6%,-64*,-9%,29µM*
Cc1cc(C)nc(NC(=O)C(c2ccccc2)c2ccccc2)c1,-17,?,4%,-5,5%,15µM*
COc1cc(-c2nc(-c3ccccn3)no2)cc(OC)c1OC,10,?,-4%,?,?,?
C=C1CCC[C@]2(C)C[C@H]3OC(=O)C(CNC(CC)CO)[C@H]3CC12 (stereo not given in full),-10,?,/,-98*,27%,18µM*
CCN(c1ccccc1)S(=O)(=O)c1cccc(C(=O)NCC(c2cccs2)N(C)C)c1 (stereo not given),-14,?,3%,21,-5%,21µM*
COc1ccccc1/C=C/c1nc(C#N)c(N2CCN(C)CC2)o1,/,?,0%,/,/,?
O=C(NC1CCCC1)C1c2ccccc2OCC(=O)N1Cc1cccnc1 (stereo not given),/,3%,/,-3,/,-4%
CCOc1ccccc1NC(=O)CN(c1ccc(C)cc1)S(=O)(=O)c1c(C)n[nH]c1C,10,?,5%,-95*,-20%,?
CCN(CC)CCCn1c2c(c(SCC(=O)Nc3cc(OC)cc(OC)c3)nc1=O)CCC2,11,?,/,?,5%,18µM*
CC(C(=O)NC1CCCC1)n1c(-c2ccccn2)nc2ccccc21 (stereo not given),/,?,/,13,/,?
CCn1cc(CN2CCC(C(=O)Nc3cccc(-c4cccc(OC)c4)c3)CC2)c(C)n1,5,-3%,6%,5,-1%,-5%
Cc1ccc(F)cc1CNC(=O)c1cc(COc2ccc3ncccc3c2)on1,6,4.1µM*,3%,-29,?,10µM*
Cc1ccc(CN2C(=O)C(F)(F)Oc3ccc(C)cc32)cc1,/,-6%,/,36,/,-2%
CCOc1ccc(-c2nnn(CC(=O)N3CCCC(C)C3)n2)cc1 (stereo not given),4,-25%,5%,-3,-6%,-3%
Cc1nc(-c2ccc(C)c(N3CCN(C(=O)Nc4ccccc4C(F)(F)F)CC3)c2)no1,/,-16%,1%,/,/,1%
CC1CCN(C(=O)Cn2nnc(-c3ccc([N+](=O)[O-])cc3)n2)CC1,15,-14%,/,7,-15%,1%
CCOC(=O)C1CCN(C(=O)c2nn(-c3ccc(OC)c(Cl)c3)c(=O)c3c2c2ccccc2n3C)CC1,/,21µM*,5%,/,/,15µM*
N#Cc1ccccc1NS(=O)(=O)c1ccc(N2CCCCS2(=O)=O)cc1,/,-5%,-1%,/,/,-4%
CN1CCC[C@@H]1CCNC(=O)c1c(-c2ccc3c(c2)OCO3)noc1-c1ccsc1,-6,-15%,2%,-76*,-20%,-14%
CC(C)(CNC(=O)c1cnn(-c2nccc(-c3cccs3)n2)c1C1CC1)N1CCOCC1,/,-11%[9.04 µM],/,/,/,-18%
O=C(Nc1nnc([C@@H]2C[C@H](O)[C@@H](CO)O2)s1)Nc1ccc(F)cc1F,/,-25%,/,27,/,-8%
SMILES,Giardia killer,TDP1 cell CPT,TDP1 inh,IL1B secr inh,ELG1 repair inh,TDP1 cell noCPT
COc1ccc(CN2C(=O)CCCc3ccccc32)cc1,8,?,2%,0,-19%,21µM*
CCc1ccc(-c2nc(CN3CCC(C(=O)NCc4ccc(F)cc4)CC3)c(C)o2)cc1,28,?,4%,-19,15µM*,?
Cc1nc2[nH]c(=O)n(O)c(=O)c2s1,3,?,/,18,/,26µM*
CCCCCCCCCCCCCCCC[N+](C)(C)CC,-4,1µM*,2%,-1,-22%,0.52µM*!
COc1ccccc1CCC(=O)Nc1ccc(OC)c(S(=O)(=O)N2CCCCC2)c1,-3,?,-2%,6,?,-27%
COc1cc(-c2cc(C(=O)NCCc3ccc(S(N)(=O)=O)cc3)c3ccccc3n2)cc(OC)c1OC,3,4.1µM*,7%,-52*,4.1µM*,3.3µM*
CCCCN(C)CCNC(=O)CCn1nc(-c2ccc(C)cc2)ccc1=O,-11,21µM*,/,-13,-5%,-9%
CC(C)C(=O)N1CCN(c2ccccc2NC(=O)COc2ccccc2)CC1,3,?,0%,-19,?,?
Cc1cc(=O)oc2cc(NC(=O)c3cc([N+](=O)[O-])ccc3N3CCOCC3)ccc12,6,0%,-1%,-22,-25%,-10%
C(=C\c1ccncc1)/c1ccncc1,24,0%,0%,-16,0%,24%
O=C(Nc1ccc(C(=O)O)cc1)/C(=C\C=C\c1ccccc1)NC(=O)c1ccccc1Cl,?,10%,5%,i,-4%,-11%
Cc1ccc(NC(=O)C2CCN(S(=O)(=O)c3ccc4[nH]c(=O)ccc4c3)CC2)cc1C,/,2%,3%,/,/,-18%
COc1ccc(Br)c(C(=O)N2CCN(S(=O)(=O)c3cccs3)CC2)c1,-7,-20%,6%,0,0%,-6%
COc1cc(/C=C2\SC(=O)NC2=O)ccc1Oc1ccc([N+](=O)[O-])cc1[N+](=O)[O-],-19,18µM*,-1%,0,?,16µM*
CC(CN1CCCCC1)OC(=O)COc1ccc(Cl)cc1 (stereo not given),8,?,/,10,2%,?
O=C1Nc2cc(C(=O)NCCCN3CCCC3)ccc2S/C1=C/c1cccc(Cl)c1,/,6.5µM*,/,-4,/,?

# High-throughput results deposited in PubChem by National Center for Advancing Translational Sciences (NCATS).
